In general, AC50 refers to the concentration giving half of the maximal activity seen.

Inconclusive results are not listed. Calls of active or inactive are those of the source. Rule for the calls, unless noted: active = hit-call score of the fitted dose curve at least 0.9, where 1 is the maximum; inactive = score below 0.9.

Test [1] deals with Paired box protein Pax-6 (Homo sapiens) (UniProt P26367). Briefly: ATG_Pax6_CIS: Attagene CIS-FACTORIAL HepG2 Assay for human Paired Box 6 (PAX6) (AID 2282956). Conditions: HepG2 CIS-FACTORIAL PAX6 reporter transcription, RNA readout; actives raise or lower the signal. The method in brief:
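HepG2 cells transiently transfected with cis-promoter-driven multiplexed reporter units sensing endogenous transcription factor activity; 24 h chemical exposure. Reporter mRNA quantified by RT-PCR, 6-FAM labelling, HpaI digestion and capillary electrophoresis; bidirectional fit versus DMSO baseline.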

Test [2] in a line: ATG_PXRE_CIS: Attagene CIS-FACTORIAL HepG2 Assay for human Pregnane X Receptor Element (PXRE) (AID 2282957). The settings on record: HepG2 Attagene CIS-FACTORIAL PXRE reporter, mRNA; actives raise or lower the signal. The method in brief:
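Transfect HepG2 with MRTUs (cis promoter elements); dose chemical, incubate 24 h; isolate RNA, RT with oligo(dT), PCR, 6-FAM label, HpaI cut, CE. Gain/loss fit vs DMSO.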

Test [3] is described as follows: ATG_PPRE_CIS: Attagene CIS-FACTORIAL HepG2 Assay for human Peroxisome Proliferator-activated Response Element (PPRE) (AID 2282958). The settings on record: HepG2 PPRE cis-element reporter, Attagene transcription factor profiling; actives raise or lower the signal. The method in brief:
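In this cell-based multiplex, a PPRE cis element drives a reporter sequence in transiently transfected HepG2 cells. Following 24 h treatment, labeled cDNA amplicons are sized and quantified by capillary electrophoresis, with DMSO defining baseline.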

A short description of test [4]: ATG_RORE_CIS: Attagene CIS-FACTORIAL HepG2 Assay for human RAR-related Orphan Receptor Element (RORE) (AID 2282959). The settings on record: HepG2 Attagene cis-factorial RORE reporter, mRNA; actives raise or lower the signal. The method in brief: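 Endogenous factor activity at a cis response element is read as reporter transcript levels in HepG2 cells, 24 h post-dose. Transcripts are quantified by RT-PCR with capillary electrophoresis, and data fitted in both directions against DMSO.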

Test [5] addresses Transcription factor Sp1 (Homo sapiens) (UniProt P08047). Briefly: ATG_Sp1_CIS: Attagene CIS-FACTORIAL HepG2 Assay for human Specificity Protein 1 (Sp1) (AID 2282961). The settings on record: HepG2 Sp1 cis-reporter transcription, actives raise or lower the signal. The method in brief:
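Cells: HepG2, transiently transfected with cis-regulated multiplexed reporters. Exposure: 24 h. Detection: reporter transcripts amplified, fluorescently labeled, restriction-digested and sized by capillary electrophoresis. Analysis: bidirectional fit relative to DMSO.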

Test [6] is described as follows: ATG_SREBP_CIS: Attagene CIS-FACTORIAL HepG2 Assay for human Sterol Regulatory Element Binding (SREBP) (AID 2282962). Conditions: HepG2 Attagene cis-factorial SREBP reporter, mRNA; actives raise or lower the signal. The method in brief:
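HepG2 cells transiently transfected with multiplexed cis-promoter reporter units sensing endogenous transcription factors; reporter mRNA measured 24 h after dosing by RT-PCR, 6-FAM labeling, HpaI digestion and capillary electrophoresis. Bidirectional fit versus DMSO.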

In test [7] the target is Signal transducer and activator of transcription 3 (Homo sapiens) (UniProt P40763). Briefly: ATG_STAT3_CIS: Attagene CIS-FACTORIAL HepG2 Assay for human Signal Transducer and Activator of Transcription 3 (STAT3) (AID 2282963). The settings on record: HepG2, Attagene cis-factorial STAT3 reporter transcription; actives raise or lower the signal. The method in brief: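 After a 24 h compound incubation, total RNA from MRTU-transfected HepG2 cells was converted to cDNA and reporter sequences PCR-amplified, labelled and profiled by capillary electrophoresis. Gain and loss of signal were referenced to DMSO.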

Test [8] can be described thus: ATG_TA_CIS: Attagene CIS-FACTORIAL HepG2 Assay for human TA Basal Promoter (AID 2282964). The settings on record: HepG2 Attagene CIS-factorial TA basal promoter reporter; actives raise or lower the signal. The method in brief: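 Steps: transfect HepG2 with MRTUs; dose 24 h; isolate RNA, DNase-treat, reverse-transcribe; PCR and FAM-label reporter cDNA; digest with HpaI 2h at 37 C; run capillary electrophoresis. Activity fitted both directions against DMSO.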

Test [9] can be described thus: ATG_TCF_b_cat_CIS: Attagene CIS-FACTORIAL HepG2 Assay for human T-Cell-Factor with beta-catenin (TCF/b-cat) (AID 2282965). Conditions: HepG2 TCF/beta-catenin cis-reporter transcription, actives raise or lower the signal. The method in brief:
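Measured: reporter mRNA in HepG2 transiently transfected with cis-promoter reporter units, 24 h after chemical addition. Fitting was bidirectional, DMSO as negative control.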

Test [10] in a line: ATG_TAL_CIS: Attagene CIS-FACTORIAL HepG2 Assay for human TAL Basal Promoter (AID 2282966).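 Note: background control endpoint measuring basal TAL promoter reporter mRNA not a specific factor.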 The settings on record: HepG2 Attagene cis-factorial TAL promoter reporter; actives raise or lower the signal. The method in brief: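 Fluorescence of labelled reporter cDNA fragments, resolved by capillary electrophoresis, gave the readout. Human HepG2 liver cells carried transiently transfected cis-element reporter units and were treated for 24 hours; activity was fitted bidirectionally against DMSO.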

Test [11] is described as follows: ATG_TGFb_CIS: Attagene CIS-FACTORIAL HepG2 Assay for human Transforming Growth Factor (TGF) (AID 2282967). Conditions: HepG2 Attagene CIS TGFb reporter, mRNA transcription; actives raise or lower the signal. The method in brief:
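Cells were dosed for 24 hours, after which total RNA was reverse-transcribed and reporter sequences amplified, labeled and sized by capillary electrophoresis. Activity was fitted in both directions against DMSO.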

Test [12] can be described thus: ATG_VDRE_CIS: Attagene CIS-FACTORIAL HepG2 Assay for human Vitamin D Receptor Element (VDRE) (AID 2282968). Conditions: HepG2 VDRE cis-reporter transcription, actives raise or lower the signal. The method in brief: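 In transiently transfected HepG2 liver cells, gain or loss of reporter mRNA after 24 h exposure is scored relative to DMSO, using fluorescence detection by capillary electrophoresis of RT-PCR products.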

Test [13] concerns the target Steroid hormone receptor ERR1 (Homo sapiens) (UniProt P11474). Briefly: ATG_ERRa_TRANS: Attagene TRANS-FACTORIAL HepG2 Assay for human Estrogen-Related Receptor alpha (ERRa) (AID 2282971; active = hit-call score of the fitted dose curve at least 0.9, where 1 is the maximum). Conditions: HepG2 Attagene TRANS reporter, ERRa transactivation. The method in brief:
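Reporter transcript induction was quantified by RT-PCR and capillary electrophoresis of FAM-labelled, HpaI-cut products after 24 h treatment of HepG2 cells carrying transiently transfected GAL4-UAS reporter units and an exogenous ERRa-Gal4 fusion; activity scored as increase over DMSO.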

The target in test [14] is Estrogen-related receptor gamma (Homo sapiens) (UniProt P62508). As to the kind of experiment: ATG_ERRg_TRANS: Attagene TRANS-FACTORIAL HepG2 Assay for human Estrogen-Related Receptor gamma (ERRg) (AID 2282977; active = hit-call score of the fitted dose curve at least 0.9, where 1 is the maximum;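 note: hits increase reporter signal over DMSO so potencies reflect activators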). Conditions: HepG2 Attagene TRANS reporter, ERRg transactivation. The method in brief: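 HepG2 cells transiently transfected with multiplexed GAL4-UAS reporter units and chimeric NR-Gal4 constructs were exposed to test chemicals for 24 h. Reporter mRNA was measured by RT-PCR, 6-FAM primer extension, HpaI digestion and capillary electrophoresis; gain-of-signal versus DMSO.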

For test [15], the target named is Glucocorticoid receptor (Homo sapiens) (UniProt P04150). Briefly: ATG_GR_TRANS: Attagene TRANS-FACTORIAL HepG2 Assay for human Glucocorticoid Receptor (GR) (AID 2282978; active = hit-call score of the fitted dose curve at least 0.9, where 1 is the maximum;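 note: activators score as hits since higher reporter transcript over DMSO is fitted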). Conditions: HepG2 Attagene TRANS GR reporter, mRNA transcription. The method in brief: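 Reporter transcript levels, detected by fluorescence after RT-PCR and capillary electrophoresis, served as the endpoint. HepG2 cells bearing transfected GAL4-UAS reporters responsive to NR-GAL4 chimeras were incubated with compound 24 h; DMSO defined baseline.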

Test [16] deals with X-box-binding protein 1 (Homo sapiens) (UniProt P17861). As to the kind of experiment: ATG_Xbp1_CIS: Attagene CIS-FACTORIAL HepG2 Assay for human X-box Binding Protein 1 (XBP1) (AID 2282972). Conditions: HepG2 XBP1 cis-element reporter, Attagene multiplex; actives raise or lower the signal. The method in brief: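 HepG2 cells transiently transfected with multiple cis-element reporter units report endogenous TF activity; 24 h exposure, then reporter mRNA measured by RT-PCR, 6-FAM labelling, HpaI digestion and capillary electrophoresis. Bidirectional fitting versus DMSO.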

Test [17] is described as follows: ATG_GAL4_TRANS: Attagene TRANS-FACTORIAL HepG2 Assay for GAL4 (Internal Marker) (AID 2282976; active = hit-call score of the fitted dose curve at least 0.9, where 1 is the maximum). The settings on record: HepG2 Attagene TRANS GAL4 internal marker reporter. The method in brief: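 First, HepG2 cells were transfected with reporter units under GAL4-UAS control. Next, they were treated with chemical for 24 h. Finally, RNA was reverse-transcribed, PCR-amplified, FAM-labelled and resolved by capillary electrophoresis, with induction scored against DMSO.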

The nature of test [18]: ATG_M_19_TRANS: Attagene TRANS-FACTORIAL HepG2 Assay for M19 Transcription Factor (Internal Marker) (AID 2282974; active = hit-call score of the fitted dose curve at least 0.9, where 1 is the maximum). The settings on record: HepG2 Attagene TRANS-FACTORIAL M19 internal marker reporter. The method in brief: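 Reporter mRNA induction was measured in transfected HepG2 cells 24 h after dosing. Endpoint fitted upward relative to DMSO and serves as a background control within the multiplexed TRANS panel.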

Sequence of Transcription factor Sp1 (Homo sapiens) (P08047 whole entry, looked up): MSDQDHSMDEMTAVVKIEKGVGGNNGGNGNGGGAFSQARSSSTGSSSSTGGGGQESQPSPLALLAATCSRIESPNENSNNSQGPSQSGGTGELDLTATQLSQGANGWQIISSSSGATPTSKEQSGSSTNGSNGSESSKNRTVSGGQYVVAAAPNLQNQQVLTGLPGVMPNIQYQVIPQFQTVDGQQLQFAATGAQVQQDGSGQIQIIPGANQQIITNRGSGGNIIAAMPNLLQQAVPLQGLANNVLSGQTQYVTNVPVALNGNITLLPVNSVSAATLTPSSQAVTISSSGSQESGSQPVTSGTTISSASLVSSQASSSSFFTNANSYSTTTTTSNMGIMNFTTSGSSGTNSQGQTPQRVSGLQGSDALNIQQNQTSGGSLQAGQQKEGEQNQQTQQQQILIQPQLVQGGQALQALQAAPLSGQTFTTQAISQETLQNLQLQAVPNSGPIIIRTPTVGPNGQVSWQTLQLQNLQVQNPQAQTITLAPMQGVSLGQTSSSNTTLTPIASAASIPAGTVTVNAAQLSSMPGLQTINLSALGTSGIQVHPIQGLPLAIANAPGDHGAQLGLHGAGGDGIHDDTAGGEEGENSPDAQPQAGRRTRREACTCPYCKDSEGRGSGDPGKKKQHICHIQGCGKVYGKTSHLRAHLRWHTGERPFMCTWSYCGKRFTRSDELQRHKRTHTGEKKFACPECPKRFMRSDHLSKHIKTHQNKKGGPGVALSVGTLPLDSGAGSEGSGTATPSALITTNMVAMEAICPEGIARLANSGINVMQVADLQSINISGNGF
Sequence of Estrogen-related receptor gamma (Homo sapiens) (P62508 whole entry, looked up, the tested form may be a part): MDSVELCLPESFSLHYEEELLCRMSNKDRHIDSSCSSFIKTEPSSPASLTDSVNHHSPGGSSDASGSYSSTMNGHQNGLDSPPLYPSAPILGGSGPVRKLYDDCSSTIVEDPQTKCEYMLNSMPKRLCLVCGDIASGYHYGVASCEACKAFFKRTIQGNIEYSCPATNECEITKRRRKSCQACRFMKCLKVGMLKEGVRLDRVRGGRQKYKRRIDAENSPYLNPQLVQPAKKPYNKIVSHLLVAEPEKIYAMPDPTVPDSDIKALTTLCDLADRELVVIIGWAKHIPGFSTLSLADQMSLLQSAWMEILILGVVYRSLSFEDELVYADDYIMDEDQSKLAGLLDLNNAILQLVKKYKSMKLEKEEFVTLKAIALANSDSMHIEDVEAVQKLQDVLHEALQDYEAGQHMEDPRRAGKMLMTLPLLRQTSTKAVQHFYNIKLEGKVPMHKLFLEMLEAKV
Sequence of Signal transducer and activator of transcription 3 (Homo sapiens) (P40763 whole entry, looked up): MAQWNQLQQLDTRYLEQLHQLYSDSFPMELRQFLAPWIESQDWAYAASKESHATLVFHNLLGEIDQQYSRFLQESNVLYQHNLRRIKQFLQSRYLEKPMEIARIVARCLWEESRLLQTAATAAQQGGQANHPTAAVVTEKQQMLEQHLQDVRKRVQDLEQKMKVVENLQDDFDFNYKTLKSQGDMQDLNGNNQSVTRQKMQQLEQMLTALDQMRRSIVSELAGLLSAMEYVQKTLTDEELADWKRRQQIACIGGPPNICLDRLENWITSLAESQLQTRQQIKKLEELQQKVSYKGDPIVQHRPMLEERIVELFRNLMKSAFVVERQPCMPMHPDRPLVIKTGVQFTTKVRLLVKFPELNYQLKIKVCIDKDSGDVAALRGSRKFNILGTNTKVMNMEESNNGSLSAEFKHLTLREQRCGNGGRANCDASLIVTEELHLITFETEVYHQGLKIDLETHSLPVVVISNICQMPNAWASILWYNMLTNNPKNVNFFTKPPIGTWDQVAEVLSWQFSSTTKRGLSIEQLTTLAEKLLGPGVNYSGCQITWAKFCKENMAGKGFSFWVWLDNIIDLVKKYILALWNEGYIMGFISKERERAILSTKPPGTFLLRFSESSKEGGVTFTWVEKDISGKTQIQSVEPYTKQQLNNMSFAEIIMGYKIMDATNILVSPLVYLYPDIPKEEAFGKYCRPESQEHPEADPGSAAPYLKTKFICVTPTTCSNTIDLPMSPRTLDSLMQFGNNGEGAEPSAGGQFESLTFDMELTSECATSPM
Sequence of Paired box protein Pax-6 (Homo sapiens) (P26367 whole entry, looked up): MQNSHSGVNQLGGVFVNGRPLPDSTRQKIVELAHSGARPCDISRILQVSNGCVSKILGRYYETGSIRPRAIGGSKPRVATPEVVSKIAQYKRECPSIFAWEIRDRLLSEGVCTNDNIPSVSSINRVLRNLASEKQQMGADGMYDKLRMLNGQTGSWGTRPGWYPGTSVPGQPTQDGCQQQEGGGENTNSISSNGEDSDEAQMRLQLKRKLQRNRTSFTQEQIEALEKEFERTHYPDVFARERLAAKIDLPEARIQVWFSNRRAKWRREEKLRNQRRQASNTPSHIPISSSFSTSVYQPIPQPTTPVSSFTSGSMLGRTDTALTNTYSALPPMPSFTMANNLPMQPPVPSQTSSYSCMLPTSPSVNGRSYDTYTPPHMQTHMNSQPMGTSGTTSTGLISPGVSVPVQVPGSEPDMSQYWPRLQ
Sequence of X-box-binding protein 1 (Homo sapiens) (P17861 whole entry, looked up): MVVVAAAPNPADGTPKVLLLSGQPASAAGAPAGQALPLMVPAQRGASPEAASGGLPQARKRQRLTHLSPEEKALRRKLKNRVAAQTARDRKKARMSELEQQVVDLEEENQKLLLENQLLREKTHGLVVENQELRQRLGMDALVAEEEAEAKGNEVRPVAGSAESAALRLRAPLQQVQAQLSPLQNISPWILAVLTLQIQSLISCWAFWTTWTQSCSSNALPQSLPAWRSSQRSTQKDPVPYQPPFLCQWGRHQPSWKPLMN
Sequence of Glucocorticoid receptor (Homo sapiens) (P04150 whole entry, looked up, the tested form may be a part): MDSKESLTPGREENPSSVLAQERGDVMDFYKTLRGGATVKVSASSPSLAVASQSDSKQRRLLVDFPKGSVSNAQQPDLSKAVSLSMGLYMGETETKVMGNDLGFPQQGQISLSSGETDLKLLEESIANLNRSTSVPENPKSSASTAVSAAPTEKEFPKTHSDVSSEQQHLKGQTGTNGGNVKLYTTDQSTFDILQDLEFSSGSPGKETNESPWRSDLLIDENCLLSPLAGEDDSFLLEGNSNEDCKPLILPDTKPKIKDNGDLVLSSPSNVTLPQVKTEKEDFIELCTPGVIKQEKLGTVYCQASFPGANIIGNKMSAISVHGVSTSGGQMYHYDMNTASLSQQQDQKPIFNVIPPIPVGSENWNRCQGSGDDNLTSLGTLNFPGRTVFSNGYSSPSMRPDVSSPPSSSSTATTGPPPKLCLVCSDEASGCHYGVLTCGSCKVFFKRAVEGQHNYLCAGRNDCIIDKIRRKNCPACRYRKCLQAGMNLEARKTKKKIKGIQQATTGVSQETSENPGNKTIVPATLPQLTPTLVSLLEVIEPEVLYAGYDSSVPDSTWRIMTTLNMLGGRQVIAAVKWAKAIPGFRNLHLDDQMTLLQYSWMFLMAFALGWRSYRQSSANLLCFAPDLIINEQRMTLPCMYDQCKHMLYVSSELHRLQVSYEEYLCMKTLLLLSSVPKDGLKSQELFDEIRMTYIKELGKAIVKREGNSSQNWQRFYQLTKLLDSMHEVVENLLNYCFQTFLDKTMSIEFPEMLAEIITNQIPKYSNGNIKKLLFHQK
Sequence of Steroid hormone receptor ERR1 (Homo sapiens) (P11474 whole entry, looked up, the tested form may be a part): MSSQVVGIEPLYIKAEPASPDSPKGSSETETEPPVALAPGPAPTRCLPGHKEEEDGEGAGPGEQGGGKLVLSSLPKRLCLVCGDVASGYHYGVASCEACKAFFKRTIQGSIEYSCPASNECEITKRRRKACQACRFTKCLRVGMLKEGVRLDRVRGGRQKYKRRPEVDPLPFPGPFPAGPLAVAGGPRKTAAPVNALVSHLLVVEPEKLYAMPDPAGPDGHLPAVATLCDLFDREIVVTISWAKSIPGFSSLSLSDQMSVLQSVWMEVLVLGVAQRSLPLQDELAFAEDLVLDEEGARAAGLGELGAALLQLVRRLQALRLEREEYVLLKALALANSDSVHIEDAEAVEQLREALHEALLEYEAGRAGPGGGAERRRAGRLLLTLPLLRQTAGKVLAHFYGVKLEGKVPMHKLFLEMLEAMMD

In the case of `CC[C@H]1CC[C@H](NCc2cc3c(cc2OC)[C@H]2C[C@H]2C(=O)N3C)[C@H](c2ccccc2)N1`, the compound was called inactive in test [1], in test [4], in [7], in test [8], in test [10] and in test [11]. Also, the outcome in test [13], in [14] and in test [15] was inactive. The AC50 is 4.91 µM (active) in test [2]; 75.6 µM (active) in test [3]; 47.5 µM (active) in test [5]; 36.6 µM (active) in [6]; 100 µM (active) in test [9]; 33.2 µM (active) in test [12].
For the compound `O=C1CCCCCN1`, the result in test [1], in [2], in test [3], in test [4], in test [5] and in test [6] was inactive. Besides, the outcome in [7], in test [8], in test [9], in [10], in test [11] and in test [12] was inactive. Moreover, the compound was classed as inactive in test [16] and in test [14].
Turning to `O=C(O)c1cccc(N(Cc2cccnc2)c2ccc(OC(F)F)c(OC(F)F)c2)c1`, the compound was classed as inactive in [1], in test [4], in test [5], in test [6], in [7] and in test [8]. In addition, the compound was called inactive in test [10], in [11], in test [12], in [16], in [17] and in [14]. Further, the AC50 in test [2] is 26.2 µM (active); in test [3], 25.1 µM (active); in [9], 100 µM (active).
For the compound `Cn1c(=O)cc(Oc2ccc(F)cc2F)c2cnc(NCC(C)(C)O)nc21`, the compound was called inactive in test [1], in test [2], in [3], in test [4], in test [5] and in test [6]. Also, the call in [7], in test [8], in [10], in [11], in test [12] and in test [18] was inactive. In addition, the result in test [15] was inactive. Moreover, the concentration at half-maximal activity (AC50) in test [9] was 56.9 µM (active).

Values taken from PubChem BioAssay (EPA / NIEHS).
